# PNC assembly inh: perinucleolar compartment assembly inhibition | PC3M PTB-GFP, PNC prevalence imaging, 16 h; stronger effect = lower value | activity change (PNC), negative = inhibition, % at 10 µM | hit rate 3.1% among 140,000;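 active = readout at or below -70, meaning at least 70% loss of cells showing the perinucleolar compartment, a nuclear body marking cancer cells; inconclusive = readout between -30 and a set limit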;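 also: plate controls were DMSO wells for no effect and camptothecin positive control wells for full effect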
#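 PC3M cells stably expressing PTB-GFP, 750–1000 cells/well, treated 16 h at 37 °C with compound (23 nl of library stock), in duplicate. After paraformaldehyde fixation and Hoechst stain, imaged at 20x; PNC prevalence scored by image analysis.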
# KDM4E inh: JMJD2E (human) inhibition; Potency, µM (highest dose often 57.1 µM), inactives show at the top dose activity change, negative = inhibition, most hits filed as inhibitors; JMJD2E catalytic domain, FDH-coupled NADH fluorescence (FDH is formaldehyde dehydrogenase); hit rate 1.6% among 230,000; B2RXH2;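 also: potency is read from the fitted curve at half-maximal effect; 0% = wells with enzyme and -100% = buffer wells without enzyme; nearly all actives have a fitted effect of over 50% in size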
# HPGD inh: blocks human HPGD enzyme activity; AID 894; hit rate 4.3% among 150,000; P15428; Potency, µM, inactives show at the highest dose activity change, negative = inhibition, hits mostly inhibitors; purified HPGD, NADH fluorescence kinetic, PGE2 substrate; also: potency is read from the fitted curve at half-maximal effect
# Target sequence (P15428 whole entry, looked up): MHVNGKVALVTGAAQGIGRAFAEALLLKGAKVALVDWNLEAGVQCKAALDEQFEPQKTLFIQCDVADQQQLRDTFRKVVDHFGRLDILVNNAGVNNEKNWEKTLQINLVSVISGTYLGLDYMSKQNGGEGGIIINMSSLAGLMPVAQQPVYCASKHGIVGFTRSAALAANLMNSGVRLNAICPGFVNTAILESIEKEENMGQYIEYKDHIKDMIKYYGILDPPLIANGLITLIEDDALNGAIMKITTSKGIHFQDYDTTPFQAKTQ
#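 20 nM HPGD preincubated 15 min at room temperature with compound in 50 mM Tris-HCl pH 8, 0.01% Tween 20. Started with 1 mM NAD+ and 30 uM prostaglandin E2; NADH fluorescence (360/450 nm) read 5 times over 30-s intervals, last minus first.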
# ALDH1A1 block: ALDH1A1 (human) enzyme inhibition | P00352 | Purified ALDH1A1, NADH fluorescence, propionaldehyde substrate | Potency, µM (highest dose often 75.3 µM), for inactives: at the highest dose activity, negative = inhibition, actives largely listed as inhibitors | hit rate 7.3% among 220,000;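 also: potency is read from the fitted curve at half-maximal effect; plate controls were no enzyme wells and a reference inhibitor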
# * = called active by the depositor; i = inactive; ? = inconclusive; . = not tested or not shown; [ ] = dose if it differs, or a comment. Shown are actives, neighbours in structure and some others; about 11% of the full set was active somewhere. Unless noted, calls follow the shape of the dose curve; as a rule, active = well fitted inhibition curve with a large enough effect (not every such curve was filed as active); inconclusive = small, poorly fitted or top-dose-only effect, or another doubt; inactive = no such curve, though single readings can be large or run the other way. Unless noted, % is scaled to controls: 0 for no effect and ±100 for the full control effect.
SMILES,PNC assembly inh,KDM4E inh,HPGD inh,ALDH1A1 block
COC(=O)c1ccc(CSc2cc(C)c3cccc(C)c3n2)o1,.,10.0%,.,?
CCOC(=O)C1(CC2CC2)CCN(C(=O)c2ocnc2C)CC1,.,3.2%,.,0.9%
O=[N+]([O-])c1cc(Cc2ccccc2)cc(C=Nc2ccc(N3CCOCC3)cc2)c1O,-21.4,15.8µM*,5.01µM*,?
COc1ccc(NC(=O)N2CCC3(CC2)CCN(C(=O)c2ccco2)CC3)cc1,.,.,-3.0%,-14.7%
O=C(CSc1ccccc1)NCc1ccco1,-5.3,9.3%,28.2µM*,5.5%
Cc1cccc(COc2ccc(/C=N/NC(=O)c3nnn(-c4nonc4N)c3COc3ccc(F)cc3)cc2)c1,.,i,.,.
COc1cc(Br)cc(CN2CCN(C/C=C/c3ccccc3)CC2)c1O,?,-0.2%,-8.6%,3.4%
CC(C)OC(=O)c1c(NC(=O)Cn2cnc([N+](=O)[O-])n2)sc2c1CCCC2,?,2.8%,-27.4%,12.6µM*
COc1ccc(-c2c(C(F)(F)F)nn(C)c2NC(=O)CSCC(=O)O)cc1,.,4.4%,.,.
C=CCNC(=S)Nc1sc2c(c1C(=O)OCC)CCN(C(=O)OCC)C2,-26.8,-2.7%,-13.6%,20µM*
CCOc1ccccc1C(=O)NCc1ccc2c(c1)OCO2,54.6,12.4%,3.98µM*,2.6%
COc1ccc(CNC(=O)c2ccc(S(=O)(=O)N3CCCC3)cc2)cc1OC,-3.9,6.4%,-14.2%,10µM*
COc1cccc(C(=O)Nc2sc3c(c2C#N)CCN(C(C)=O)C3)c1,.,-12.8%,.,8.91µM*
CCNC(=O)NC(=O)C(C)OC(=O)Cc1coc2cc3c(cc12)CCC3 (stereo unspecified),.,-1.0%,.,7.4%
CCC(=O)Nc1ccc(C(=O)CSc2nnc(-c3ccc(O)cc3)n2CC2CCCO2)cc1 (stereo unspecified),?,1.2%,-7.0%,25.1µM*
CC1CCCCC1NC(=O)CSCC(=O)O (stereo unspecified),16.6,-2.4%,-4.5%,-9.8%
Cc1ccccc1CN1C(=O)C(O)(CC(=O)c2ccncc2)c2ccccc21 (stereo unspecified),-22.8,-5.1%,-15.4%,0.112µM*
CCC(C)C(=O)Nc1nc(C)c(-c2csc(Nc3ccc(Cl)cc3)n2)s1 (stereo unspecified),35.1,-8.2%,?,22.4µM*
O=C(COc1cccnc1[N+](=O)[O-])c1c[nH]c2ccccc12,.,-3.3%,.,?
Cc1[nH]nc2c1C(c1cccnc1)N(c1ccc(Br)cc1)C2=O (stereo unspecified),-83.1*,-5.9%,-11.7%,-4.7%
COCc1c(C(=O)OC)nnn1-c1ccc(C(F)(F)F)cc1[N+](=O)[O-],.,-0.3%,.,6.7%
COc1ccccc1-c1nc2s/c(=C\c3cccs3)c(=O)n2n1,-16.9,?,-7.9%,-12.7%
O=C(O)c1cccc(C[C@H](Br)C(=O)O)c1,.,.,-9.9%,-1.4%[13.5 µM]
CC(=O)N1CCCC(C(=O)c2ccc(Oc3ccccc3)cc2)C1 (stereo unspecified),.,-11.2%,.,?
O=C(NCc1ccc2c3c(cccc13)C(=O)N2)c1cccs1,.,3.1%,.,.
SMILES,PNC assembly inh,KDM4E inh,HPGD inh,ALDH1A1 block
CCCC(c1nnnn1Cc1ccco1)N1CCC(C(N)=O)CC1 (stereo unspecified),-25.9,-7.6%,2.8%,3.55µM*
CCC(C)n1cnc2c(c1=O)c1nc3ccccc3nc1n2Cc1ccccc1OC (stereo unspecified),18.8,-10.8%,-24.8%,?
Cc1ccc2c(c1)C(=O)C(=O)N2CCOc1ccccc1,.,-7.2%,.,1.26µM*
Cc1nn(C)c2ncc(C(=O)c3cc(F)ccc3O)cc12,-8.0,-4.1%,-18.9%,6.8%
CC(=O)C1C(c2ccc(Br)cc2)C2C(C)=NN=C2CC1(C)O (stereo unspecified),?,2.4%,-5.6%,8.8%
COc1cccc(CC(=O)N2CCc3nc(-c4ccccc4)c4c(c3C2)CO[C@@H](C)C4)c1,.,0.9%[11.4 µM],-4.4%,11.7%[13.5 µM]
O=C(CN1C(=O)CCS(=O)(=O)c2ccccc21)Nc1ccc2c(c1)OCCO2,-100.0*,0.8%,-9.5%,10.1%
CSC1=C(C#N)C2(CCCC2)C(C#N)=C(N)N1,22.9,-6.0%,-5.0%,?
Cc1cc(S(=O)(=O)N(C)CCc2ccccc2)ccc1-n1cnnn1,35.7,-7.2%,.,?
COc1ccccc1OCCSc1nc(N)cc(N)n1,-100.0*,4.1%,-11.2%,8.1%
CCCC1CCC(=NNS(=O)(=O)c2ccc(C)c([N+](=O)[O-])c2)CC1 (stereo unspecified),?,-5.3%,-2.5%,?
N#Cc1ccccc1Sc1ccccc1C(=O)OCC(N)=O,.,-26.4%,.,-7.3%
CCOC(=O)N1CCC(N2CCN(S(=O)(=O)c3ccc(Cl)cc3)CC2)CC1,9.4,?,-12.9%,14.1µM*
Cc1ccc(S(=O)(=O)Cn2nnnc2C(CC(C)C)N2CCN(C(=O)c3ccco3)CC2)cc1 (stereo unspecified),-113.4*,-3.3%,1.6%,?
CCn1c(SCC#N)nc2c(c1=O)C1(CCCC1)Cc1ccccc1-2,?,-8.1%,-10.9%,-0.2%
CN(C)c1ccc2c(c1)Sc1cc(N(C)C)ccc1N2C(=O)c1ccccc1,.,-2.4%,.,.
O=C(NCc1ccccc1)C(c1ccccc1)N(Cc1ccc2c(c1)OCO2)C(=O)Cc1cccs1 (stereo unspecified),-108.4*,-4.6%,-13.4%,?

# Bioassay records from PubChem BioAssay.
